Source: PubChem BioAssay AID1851 (National Center for Advancing Translational Sciences (NCATS), 2009)
Among all 16,000 compounds or so, about 5,800 (36%) were called active. Roughly 23% stayed inconclusive and do not appear here. The list shows a part of the results. A number with no mark means an inactive call. Calls come from the whole dose curve; as a rule, active = well fitted curve in the direction sought with a large enough effect; inconclusive = small, poorly fitted or top-dose-only effect, or effect the other way; inactive = no such curve, though single readings can be large or run the other way.

Target: Cytochrome P450 2C19 (Homo sapiens) (UniProt P33261)
Test: Cytochrome panel assay with activity outcomes
Details: recombinant CYP, pro-luciferin dealkylation, luminescence, p450-cyp2c19; series mostly up to 57.1 µM; activity, negative = inhibition: at the top concentration
% is set by controls: 0 for no effect and ±100 for the full control effect.

Sequence of Cytochrome P450 2C19 (Homo sapiens) (P33261 whole entry, looked up): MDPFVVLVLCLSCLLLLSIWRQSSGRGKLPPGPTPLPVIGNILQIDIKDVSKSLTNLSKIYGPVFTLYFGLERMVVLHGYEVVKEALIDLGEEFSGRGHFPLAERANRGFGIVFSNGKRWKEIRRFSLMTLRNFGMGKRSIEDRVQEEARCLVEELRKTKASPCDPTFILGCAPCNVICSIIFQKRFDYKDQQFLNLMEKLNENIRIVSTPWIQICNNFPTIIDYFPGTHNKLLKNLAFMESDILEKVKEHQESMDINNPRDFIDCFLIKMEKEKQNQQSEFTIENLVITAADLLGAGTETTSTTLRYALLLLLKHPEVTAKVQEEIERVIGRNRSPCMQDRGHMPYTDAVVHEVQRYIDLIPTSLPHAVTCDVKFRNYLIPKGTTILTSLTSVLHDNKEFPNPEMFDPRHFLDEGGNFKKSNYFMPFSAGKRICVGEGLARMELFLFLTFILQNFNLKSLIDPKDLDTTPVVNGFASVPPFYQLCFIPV

SMILES	activity, negative = inhibition	AC50
CN(C)C[C@H]1CCC[C@@H](CN(C)C)C1=O	19.2% [at 11.4 µM]	–
COc1cc(C(=O)Oc2ccccc2/C=N/NC(=O)c2ccc(C)cc2)cc(OC)c1OC	–	0.398 µM (active)
CCCNC(=O)CC(NS(=O)(=O)c1ccc(Cl)cc1)c1ccco1 (stereo not given)	–	1 µM (active)
COc1ccc(-c2nc3cnc(N4CCNCC4)nc3n(C)c2=O)cc1	-36.3%	–
N=C1SCC(=O)N1c1nc(-c2ccccc2)cs1	-7.37%	–
O=C(CN1CCN(c2ccc(Cl)cc2)CC1)Nc1ccc(F)c(F)c1	–	7.94 µM (active)
CCN(CC)CCN1c2ccccc2Sc2ccc3ccccc3c21	–	1 µM (active)
Cc1cc(N)n2ncc(-c3ccc(Cl)cc3)c2n1	–	15.8 µM (active)
O=C(CSc1ccc(C(F)(F)F)cc1[N+](=O)[O-])Nc1ccccc1	–	0.891 µM (active)
COC(=O)c1ccc(NC(=S)N2CCN(Cc3cccc(C)c3)CC2)cc1	–	4.47 µM (active)
CCOC(=O)c1oc2nc(CC(C)C)c3c(c2c1N)CCC3	–	11.2 µM (active)
O=C1CN(c2nc(-c3ccccc3)c3cc(Br)ccc3n2)c2ccccc2N1	-16.6%	–
NCCCCN	31.9%	–
COc1ccc(OC)c2c(=S)c3ccccc3[nH]c12	-15%	–
O=C(O)CSc1sc(=S)sc1SCC(=O)O	–	10 µM (active)
Cc1ccc(S(=O)(=O)CCc2nnc(NC(=O)COc3cccc(C)c3)s2)cc1	5.12%	–
O=C(O)CCCc1ccc2ccccc2c1	0.826% [at 11.4 µM]	–
Cc1noc(C)c1-c1nc(N2CCN(C)CC2)c2ccccc2n1	-7.27%	–
COc1ccc(NC(=O)C2(c3ccc(NC(=O)c4ccc(C)cc4)cc3)CCCC2)cc1	23.1%	–
COC(=O)C/C=C\[C@@H](C)[C@@H](/C=N\O[C@@H]1O[C@H](COC(C)=O)[C@H](OC(C)=O)[C@H](OC(C)=O)[C@H]1OC(C)=O)OC	-12.5% [at 11.4 µM]	–

SMILES	activity, negative = inhibition	AC50
O=C1CC(c2cccs2)c2cc3c(cc2N1)OCO3 (stereo not given)	–	1.12 µM (active)
C=CCn1c(SCC(=O)Nc2c(C)n(C)n(-c3ccccc3)c2=O)nc2sc(C)c(-c3ccccc3)c2c1=O	–	15.8 µM (active)
O=C(CSc1ncnc2nc[nH]c12)c1ccccc1	6.64% [at 11.4 µM]	–
COc1ccc(S(=O)(=O)Nc2ccc(S(=O)(=O)N3CCCCC3)cc2)cc1C	–	2.82 µM (active)
Cc1cc2[nH]c(=O)c3ccccc3n2n1	-22.9%	–
C=CCNC(=S)N1CCN(c2ncc3c(=O)c(C(=O)O)cn(CC)c3n2)CC1	-24.5%	–
Nc1nc(N)c(-c2cccc(C(F)(F)F)c2)c(Cc2cccc(C(F)(F)F)c2)n1	–	2.51 µM (active)
Cc1ccccc1C(=O)N1CCN(c2ccc([N+](=O)[O-])c(NCc3ccco3)c2)CC1	–	3.16 µM (active)
NC(=O)OCC(COC(N)=O)c1ccccc1	-44.6%	–
O=C(CSc1ccccn1)Nc1nc2ccc(Br)cc2s1	–	2 µM (active)
CO[C@H]1COC(=O)C/C=C\[C@H](C)[C@@H](OC)COC(=O)[C@H](C)COC(=O)C/C=C\[C@@H]1C	9.22% [at 11.4 µM]	–
CCCNC(=O)OC[C@H]1O[C@@H](CCO/N=C\[C@@H](NS(=O)(=O)c2ccc(C)cc2)[C@H](C)/C=C\CC(=O)OC)C=C[C@@H]1Oc1ccc(OC)cc1	–	3.16 µM (active)
CCOC(=O)c1cnn(-c2nc(-c3cccc(F)c3)cs2)c1C(F)(F)F	–	2.82 µM (active)
COc1ccc2[nH]cc(CCNc3ncnc4ccc(-c5c(C)noc5C)cc34)c2c1	–	3.98 µM (active)
Fc1ccc(CSc2ncnc3sc4c(c23)CCCC4)cc1	–	0.891 µM (active)
N[C@H](Cn1ccc(=O)n(Cc2ccccc2C(=O)O)c1=O)C(=O)O	-24.5%	–
CC(C)C(NS(=O)(=O)c1cccs1)C(=O)NCCN1CCN(c2ccccc2)CC1 (stereo not given)	–	14.1 µM (active)
Cc1cc(OCC(F)(F)C(F)(F)C(F)(F)C(F)(F)C(F)(F)C(F)F)nc(N)n1	–	3.16 µM (active)
CCCc1ncc(C[n+]2ccccc2C)c(N)n1	0.835% [at 25.6 µM]	–
Cc1ccccc1N1C(=O)c2cc(S(N)(=O)=O)c(Cl)cc2N[C@H]1C	5.2% [at 25.6 µM]	–

SMILES	activity, negative = inhibition	AC50
COc1cccc(-c2cc(NCc3cccnc3)ncn2)c1	–	10 µM (active)
CCCCOC(=S)NC(=O)c1sc2ccccc2c1Cl	–	0.794 µM (active)
COc1ccc(NC(=O)CSc2nnc(Cc3cccn3C)n2CCc2ccccc2)c(OC)c1	–	3.16 µM (active)
CC(C)=CCC/C(C)=C/CC/C(C)=C/CSc1ccccc1C(=O)O	-8.59%	–
COc1ccc(OC)c2[nH]c(=O)c(CCNC(=O)c3ccc(S(=O)(=O)N(C)C)cc3)cc12	-21.1%	–
O=C(COc1ccc(Cl)cc1Cl)N/N=C/CCc1ccccc1	–	2 µM (active)
O=C(O)CCCSc1ccccc1	31.6% [at 11.4 µM]	–
Cc1cccc(C)c1NC(=O)C(NC=O)c1ccccc1Cl (stereo not given)	–	7.94 µM (active)
COc1cccc(-c2cncnc2NCCN2CCOCC2)c1	-44.4%	–
NC(N)=NC[C@@H]1CCCCCCN1	23.1% [at 11.4 µM]	–
Fc1ccc(C2CC(c3ccco3)=NN2c2ccccc2)cc1 (stereo not given)	–	2.24 µM (active)
C[C@H](CO)NC(=O)[C@H](C)[C@H]1C[C@]1(C)[C@H](NC(=O)OCc1ccccc1)c1ccccc1	–	0.631 µM (active)
CCOC(=O)C[C@@H](C(=O)OCC)[C@@H]1CCCCC1=O	-32.2% [at 11.4 µM]	–
Cc1ccc(-c2ncccc2OC(=O)C23CC4CC(CC(C4)C2)C3)cc1	–	14.1 µM (active)
CCN=C(Nc1cccc(F)c1)SC1CC(=O)N(c2ccc(OC)cc2)C1=O (stereo not given)	–	3.98 µM (active)
CC[C@H](NC(C)C)[C@H](O)c1ccc(O)c(O)c1	-17.7%	–
COC(=O)[C@@H](NC(=O)Nc1ccc(C(C)=O)cc1)C(C)C	–	17.8 µM (active)
CCCCN1CCC(COC(=O)c2cc(Cl)c(N)c3c2OCCO3)CC1	22.2%	–
COC(=O)c1sccc1NC(=O)CN(C)NS(=O)(=O)c1ccc(F)cc1	–	14.1 µM (active)
CC(C)(CO)[C@H](O)C(=O)NCCCO	-17.6% [at 25.6 µM]	–
